Source: the supplement of paper PMC10849652
Targets with a hit are over-represented here; the source holds about 7,900 in all. About 0.6% of all pairs of compound and target were hits.

Compound: CC[C@H](C)N1C=C(C2=C(C=C(C=C21)C3=CN=C(C=C3)N4CCNCC4)C(=O)NCC5=C(C=C(NC5=O)C)C)C
Assay: log2 fold change, soluble protein after heating vs DMSO (PISA); higher = thermal stabilisation; K562 cells, 10 uM, 30 min; active = over 0.2 and 3.5 SD of the protein, either way, in both replicates (recomputed)
How it was run: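 Values are thermal stability changes relative to control samples and are taken from duplicates. They are stated as log2 fold changes. Before quantification by TMTpro 16plex LC-MS/MS with equalised channel sums, K562 cells at 2×10^6 cells/mL were treated with 10 μM compound for 30 min, heated in aliquots for 3 min across 48°C-58°C, pooled, extracted in PBS with 0.5% NP-40 at 4°C, and centrifuged at 21,000xg for 90 min to give the soluble supernatant.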

UniProt Q9HAW4, sequence (Q9HAW4 whole entry, looked up): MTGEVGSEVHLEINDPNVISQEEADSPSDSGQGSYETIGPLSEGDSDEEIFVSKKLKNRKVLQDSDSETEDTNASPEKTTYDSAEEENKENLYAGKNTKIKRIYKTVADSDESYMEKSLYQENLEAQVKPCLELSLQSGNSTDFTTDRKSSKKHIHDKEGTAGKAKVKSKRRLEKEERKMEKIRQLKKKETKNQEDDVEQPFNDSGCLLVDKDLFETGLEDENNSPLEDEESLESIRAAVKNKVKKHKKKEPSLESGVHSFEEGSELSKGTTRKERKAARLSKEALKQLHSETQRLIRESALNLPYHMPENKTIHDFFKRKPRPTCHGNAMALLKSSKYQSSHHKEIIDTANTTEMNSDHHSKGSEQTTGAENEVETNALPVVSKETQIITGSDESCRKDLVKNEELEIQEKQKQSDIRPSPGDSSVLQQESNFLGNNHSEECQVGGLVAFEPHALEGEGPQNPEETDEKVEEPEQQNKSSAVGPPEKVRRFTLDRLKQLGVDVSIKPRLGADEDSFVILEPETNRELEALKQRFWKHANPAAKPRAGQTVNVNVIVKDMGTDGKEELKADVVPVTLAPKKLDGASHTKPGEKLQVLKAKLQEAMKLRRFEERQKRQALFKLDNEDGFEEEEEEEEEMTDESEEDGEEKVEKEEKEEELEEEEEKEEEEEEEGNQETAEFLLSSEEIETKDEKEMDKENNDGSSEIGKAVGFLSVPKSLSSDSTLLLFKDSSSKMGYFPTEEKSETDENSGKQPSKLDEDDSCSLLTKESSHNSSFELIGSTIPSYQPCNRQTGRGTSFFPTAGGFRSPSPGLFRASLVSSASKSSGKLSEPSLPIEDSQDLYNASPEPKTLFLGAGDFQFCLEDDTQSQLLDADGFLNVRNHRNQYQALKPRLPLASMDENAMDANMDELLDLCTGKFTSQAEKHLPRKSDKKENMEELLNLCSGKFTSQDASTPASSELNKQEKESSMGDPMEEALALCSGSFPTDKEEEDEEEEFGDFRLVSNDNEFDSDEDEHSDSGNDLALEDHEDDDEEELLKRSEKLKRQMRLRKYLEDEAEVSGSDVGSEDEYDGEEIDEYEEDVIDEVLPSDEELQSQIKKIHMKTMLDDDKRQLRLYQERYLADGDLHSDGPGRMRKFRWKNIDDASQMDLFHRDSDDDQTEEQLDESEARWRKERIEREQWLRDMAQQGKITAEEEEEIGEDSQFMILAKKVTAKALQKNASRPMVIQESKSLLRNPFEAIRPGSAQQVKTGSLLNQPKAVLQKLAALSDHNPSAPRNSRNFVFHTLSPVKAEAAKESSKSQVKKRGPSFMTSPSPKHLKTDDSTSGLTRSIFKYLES
UniProt Q9NRR8, sequence (Q9NRR8 whole entry, looked up): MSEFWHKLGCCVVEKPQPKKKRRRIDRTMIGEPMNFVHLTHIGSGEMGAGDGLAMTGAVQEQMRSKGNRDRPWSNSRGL
UniProt Q9NPF2, sequence (Q9NPF2 whole entry, looked up): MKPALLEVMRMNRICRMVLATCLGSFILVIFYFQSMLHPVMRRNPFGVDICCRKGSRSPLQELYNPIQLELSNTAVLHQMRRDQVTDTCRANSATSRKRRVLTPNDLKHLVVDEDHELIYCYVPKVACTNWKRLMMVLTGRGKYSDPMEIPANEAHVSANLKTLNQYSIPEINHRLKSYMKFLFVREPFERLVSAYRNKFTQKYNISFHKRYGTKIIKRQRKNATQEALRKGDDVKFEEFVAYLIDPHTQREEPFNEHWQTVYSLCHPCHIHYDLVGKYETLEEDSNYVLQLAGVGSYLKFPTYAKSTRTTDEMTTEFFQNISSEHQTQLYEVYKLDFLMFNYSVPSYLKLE
UniProt Q5T5Y3, sequence (Q5T5Y3 whole entry, looked up): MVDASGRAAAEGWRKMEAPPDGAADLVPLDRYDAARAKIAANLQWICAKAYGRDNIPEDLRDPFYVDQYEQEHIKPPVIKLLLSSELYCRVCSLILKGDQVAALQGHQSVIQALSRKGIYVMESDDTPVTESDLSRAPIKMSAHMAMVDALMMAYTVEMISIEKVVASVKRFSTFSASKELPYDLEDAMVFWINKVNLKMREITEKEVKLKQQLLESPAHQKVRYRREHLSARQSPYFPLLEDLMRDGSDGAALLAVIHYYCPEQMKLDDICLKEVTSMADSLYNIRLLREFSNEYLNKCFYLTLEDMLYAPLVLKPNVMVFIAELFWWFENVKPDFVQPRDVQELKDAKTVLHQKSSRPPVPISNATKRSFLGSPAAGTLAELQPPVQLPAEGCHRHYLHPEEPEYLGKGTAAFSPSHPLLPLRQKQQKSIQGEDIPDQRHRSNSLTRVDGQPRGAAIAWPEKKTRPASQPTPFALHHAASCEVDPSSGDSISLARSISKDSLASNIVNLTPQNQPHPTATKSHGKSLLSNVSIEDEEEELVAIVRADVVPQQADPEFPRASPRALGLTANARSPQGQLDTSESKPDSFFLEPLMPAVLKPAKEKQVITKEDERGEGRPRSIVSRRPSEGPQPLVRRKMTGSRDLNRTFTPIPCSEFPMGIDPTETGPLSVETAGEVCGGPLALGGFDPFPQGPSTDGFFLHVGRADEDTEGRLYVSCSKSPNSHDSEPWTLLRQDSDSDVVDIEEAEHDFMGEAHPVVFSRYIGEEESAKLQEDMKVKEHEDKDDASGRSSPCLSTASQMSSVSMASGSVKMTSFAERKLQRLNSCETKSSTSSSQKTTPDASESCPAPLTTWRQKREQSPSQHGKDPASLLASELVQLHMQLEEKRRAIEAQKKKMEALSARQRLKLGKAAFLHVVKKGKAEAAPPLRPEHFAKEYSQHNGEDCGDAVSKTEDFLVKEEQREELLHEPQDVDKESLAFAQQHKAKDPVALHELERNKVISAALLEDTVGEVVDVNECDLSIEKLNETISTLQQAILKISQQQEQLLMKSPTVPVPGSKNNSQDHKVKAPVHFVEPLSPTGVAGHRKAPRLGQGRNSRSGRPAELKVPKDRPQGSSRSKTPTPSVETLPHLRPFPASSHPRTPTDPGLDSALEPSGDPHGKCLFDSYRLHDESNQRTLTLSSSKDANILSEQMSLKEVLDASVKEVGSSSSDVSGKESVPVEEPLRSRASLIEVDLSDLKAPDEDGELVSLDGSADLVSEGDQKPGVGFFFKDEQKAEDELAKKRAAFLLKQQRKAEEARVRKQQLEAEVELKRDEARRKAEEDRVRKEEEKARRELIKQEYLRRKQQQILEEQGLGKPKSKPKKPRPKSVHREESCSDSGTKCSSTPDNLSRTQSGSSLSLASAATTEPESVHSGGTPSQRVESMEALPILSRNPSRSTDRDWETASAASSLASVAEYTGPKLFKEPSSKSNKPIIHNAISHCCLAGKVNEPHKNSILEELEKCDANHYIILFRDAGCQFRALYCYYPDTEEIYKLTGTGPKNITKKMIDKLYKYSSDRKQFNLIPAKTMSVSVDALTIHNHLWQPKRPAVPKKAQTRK
UniProt O75208, sequence (O75208 whole entry, looked up): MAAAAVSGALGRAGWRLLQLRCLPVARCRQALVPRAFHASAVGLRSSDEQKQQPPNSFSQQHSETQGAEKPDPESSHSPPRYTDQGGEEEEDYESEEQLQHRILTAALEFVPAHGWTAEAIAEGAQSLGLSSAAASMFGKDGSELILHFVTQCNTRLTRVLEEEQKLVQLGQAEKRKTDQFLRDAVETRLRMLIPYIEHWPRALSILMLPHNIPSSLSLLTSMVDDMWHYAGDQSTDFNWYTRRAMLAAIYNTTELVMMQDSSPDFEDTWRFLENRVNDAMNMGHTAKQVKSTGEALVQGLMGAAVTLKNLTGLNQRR
UniProt Q16740, sequence (Q16740 whole entry, looked up): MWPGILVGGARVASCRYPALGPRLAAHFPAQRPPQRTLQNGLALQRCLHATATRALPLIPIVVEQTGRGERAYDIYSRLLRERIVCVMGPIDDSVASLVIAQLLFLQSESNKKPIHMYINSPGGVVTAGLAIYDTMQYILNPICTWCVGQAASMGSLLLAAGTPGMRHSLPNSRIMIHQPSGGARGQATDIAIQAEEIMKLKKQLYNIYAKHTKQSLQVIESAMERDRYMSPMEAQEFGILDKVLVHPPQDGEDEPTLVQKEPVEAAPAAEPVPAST
UniProt O15182, sequence (O15182 whole entry, looked up): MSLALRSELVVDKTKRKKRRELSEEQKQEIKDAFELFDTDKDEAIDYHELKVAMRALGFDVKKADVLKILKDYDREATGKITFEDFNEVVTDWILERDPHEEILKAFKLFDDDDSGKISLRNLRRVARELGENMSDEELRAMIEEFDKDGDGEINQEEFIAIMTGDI
UniProt Q2TAC2, sequence (Q2TAC2 whole entry, looked up): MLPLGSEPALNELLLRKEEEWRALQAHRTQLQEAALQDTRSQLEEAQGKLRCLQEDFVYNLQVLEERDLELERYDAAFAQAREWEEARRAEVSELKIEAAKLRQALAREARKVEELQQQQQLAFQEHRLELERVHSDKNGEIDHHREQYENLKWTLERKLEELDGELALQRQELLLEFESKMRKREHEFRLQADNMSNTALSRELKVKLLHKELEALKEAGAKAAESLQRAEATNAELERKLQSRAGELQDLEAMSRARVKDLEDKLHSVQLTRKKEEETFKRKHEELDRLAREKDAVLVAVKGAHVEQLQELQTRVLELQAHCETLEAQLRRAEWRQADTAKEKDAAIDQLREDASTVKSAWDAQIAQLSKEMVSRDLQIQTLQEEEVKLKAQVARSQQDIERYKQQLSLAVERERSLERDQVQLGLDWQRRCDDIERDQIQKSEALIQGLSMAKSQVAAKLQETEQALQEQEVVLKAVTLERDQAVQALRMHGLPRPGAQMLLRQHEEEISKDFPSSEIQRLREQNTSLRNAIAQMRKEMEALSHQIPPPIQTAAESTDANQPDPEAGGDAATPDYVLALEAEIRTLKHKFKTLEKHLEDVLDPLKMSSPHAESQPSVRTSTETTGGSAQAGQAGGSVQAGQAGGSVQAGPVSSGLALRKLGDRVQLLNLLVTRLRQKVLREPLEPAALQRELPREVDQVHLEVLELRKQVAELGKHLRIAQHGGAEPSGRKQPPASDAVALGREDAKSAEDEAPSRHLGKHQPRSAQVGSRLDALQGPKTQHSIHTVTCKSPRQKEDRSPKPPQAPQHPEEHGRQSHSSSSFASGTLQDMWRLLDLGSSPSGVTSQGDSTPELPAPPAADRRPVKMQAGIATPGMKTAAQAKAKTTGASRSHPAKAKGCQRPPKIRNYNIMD

log2 fold change, inactive:
CLCN7 (UniProt P51798) 0.031
CCZ1 (UniProt P86791) -0.005
C1D (UniProt Q13901) -0.034
CNOT7 (UniProt Q9UIV1) -0.049
CDC42BPA isoform 6 (UniProt Q5VT25) 0.053
COMMD1 (UniProt Q8N668) 0.054
CETN3 (UniProt O15182) 0.006
C4orf33 (UniProt Q8N1A6) 0.007
CDK9 isoform 2 (UniProt P50750) 0.064
CDC25B isoform 4 (UniProt P30305) -0.266
CHEK1 (UniProt O14757) 0.005
CD53 (UniProt P19397) -0.049
CRTC2 (UniProt Q53ET0) 0.061
CDK4 (UniProt P11802) 0.117
CNOT1 (UniProt A5YKK6) 0.056
CPSF1 (UniProt Q10570) 0.031
CLUH, A0A494C0R8 0.006
CEPT1 (UniProt Q9Y6K0) -0.066
CELF2 isoform 3 (UniProt O95319) 0.02
CDC42SE1 (UniProt Q9NRR8) -0.127
CASP3 (UniProt P42574) -0.033
CDK12 (UniProt Q9NYV4) 0.016
COQ9 (UniProt O75208) 0.001
COMMD2 (UniProt Q86X83) 0.07
CDK6 (UniProt Q00534) 0.007
CA8 (UniProt P35219) 0.038
CA1 (UniProt P00915) 0.01
CLSPN (UniProt Q9HAW4) -0.019
CCNH (UniProt P51946) 0.021
CLPP (UniProt Q16740) -0.045
CHD4 isoform 2 (UniProt Q14839) 0.158
CAMSAP1 isoform 3 (UniProt Q5T5Y3) 0.184
CCDC57 (UniProt Q2TAC2) -0.043
CHST11 (UniProt Q9NPF2) -0.078
CRLF3 (UniProt Q8IUI8) 0.067
CAD (UniProt P27708) 0.019
